The target of this assay is Neuropilin-1 (Homo sapiens) (UniProt O14786). Nature of the assay: NRP-1 b1b2 CendR peptide binding inhibitors, dose response, biochemical, FP and AlphaScreen panel (AID 651650). Particulars: NRP-1 b1b2 / RPARPAR peptide binding, FP or AlphaScreen; run 1, at 100 µM (top of the series).
Sequence of Neuropilin-1 (Homo sapiens) (O14786 whole entry, looked up): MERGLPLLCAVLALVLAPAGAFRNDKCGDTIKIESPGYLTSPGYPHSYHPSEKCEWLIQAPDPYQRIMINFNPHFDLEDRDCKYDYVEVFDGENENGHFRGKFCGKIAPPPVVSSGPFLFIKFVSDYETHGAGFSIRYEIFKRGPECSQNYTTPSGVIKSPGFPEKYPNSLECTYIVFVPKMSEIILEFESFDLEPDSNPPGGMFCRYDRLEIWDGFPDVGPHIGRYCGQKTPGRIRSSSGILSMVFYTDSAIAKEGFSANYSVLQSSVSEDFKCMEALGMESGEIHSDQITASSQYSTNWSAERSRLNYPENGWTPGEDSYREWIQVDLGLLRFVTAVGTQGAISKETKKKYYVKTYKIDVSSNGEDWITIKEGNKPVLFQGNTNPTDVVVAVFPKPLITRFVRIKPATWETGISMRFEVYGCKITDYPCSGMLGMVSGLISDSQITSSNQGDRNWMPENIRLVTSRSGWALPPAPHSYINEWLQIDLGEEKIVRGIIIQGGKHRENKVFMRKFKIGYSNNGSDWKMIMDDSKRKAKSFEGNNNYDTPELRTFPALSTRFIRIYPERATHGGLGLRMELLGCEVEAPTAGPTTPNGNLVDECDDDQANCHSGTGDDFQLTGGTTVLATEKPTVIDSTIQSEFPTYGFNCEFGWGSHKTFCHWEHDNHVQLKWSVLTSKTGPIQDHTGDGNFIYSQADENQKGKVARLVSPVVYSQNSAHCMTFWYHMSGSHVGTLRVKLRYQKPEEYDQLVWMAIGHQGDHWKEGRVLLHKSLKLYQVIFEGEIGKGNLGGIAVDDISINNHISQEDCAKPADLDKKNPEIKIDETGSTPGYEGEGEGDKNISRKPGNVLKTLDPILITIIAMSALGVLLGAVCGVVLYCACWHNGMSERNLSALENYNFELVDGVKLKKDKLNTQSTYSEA

As to `Fc1cnc(N2CCOCC2)nc1N1CCOCC1`, the inhibition was 49%.

For `COc1cc2c(cc1OC)C(Nc1ccc(S(N)(=O)=O)cc1)=NC(C)(C)C2`, the inhibition was 71.9%.

As to `CCN(CC)C(=O)C1CCCN(C(=O)Nc2ccc3nsnc3c2)C1` (configuration not stated), the inhibition was 21.5%.

For `COC(=O)C1N[C@@H]([C@@H](NC(=O)COc2ccccc2)C(=O)NCc2ccccc2)SC1(C)C` (some centres not stated), the inhibition came out at 18.2%.

On to `CC(/C=C/c1ccccc1)=N\NC(=O)CCc1ccccc1`, for which the inhibition is 19.2%.

As for `O=C(CSC1CN(C(c2ccccc2)c2ccccc2)C1)N/N=C/c1ccccc1`, the inhibition worked out at 53.3%.

Take `CCOC(=O)C1=CCN(S(=O)(=O)c2ccccc2Br)C1c1ccccc1` (configuration not stated): the inhibition worked out at 35.1%.

`COc1ccc(-c2csc(NCCc3nc4cc(C(=O)NCCCO)ccc4n3Cc3ccc(C)cc3)n2)cc1`: the inhibition turned out to be 90.9%.

With `COC(=O)N[C@@H]1C[C@H]2[C@@H]3CC[C@H]4C[C@@H](OC)CC[C@]4(C)[C@H]3CC[C@]12C`, the inhibition was 57.8%.

`O=C(NCCCN1CCOCC1)c1ccc2c(=O)n(-c3ccc(F)c(Cl)c3)c(=S)[nH]c2c1`: the inhibition was determined as 35.9%.

For `Cc1cc2c(cc1C)NC(c1nc3ccccc3[nH]1)C1=C(CC(C)(C)CC1=O)N2` (configuration not stated), the inhibition was 20.6%.

For the molecule `CNC(=O)NC(=O)C(C)OC(=O)c1c(C)noc1C` (configuration not stated), the inhibition is 49.1%.

Turning to `CC(=O)OC[C@@H]1CN(Cc2cccc(C(F)(F)F)c2)C[C@H](n2cnc3c(NCc4ccco4)ncnc32)O1`, the inhibition came to 54.5%.

For `Cc1ccc(C(=O)Nc2nnc([C@H]3C[C@H](O)[C@@H](CO)O3)s2)cc1`, the inhibition amounted to 25.4%.

Turning to `COc1ccc(N=C2C(=Nc3ccc(OC)cc3)N(c3ccc(N(C)C)cc3)C(=S)N2c2ccc(OC)cc2)cc1`, the inhibition turned out to be 50.6%.

On to `CCOc1ccccc1C1CC(=O)NC2=C1C(=O)CC(C)(C)C2` (configuration not stated), for which the inhibition was determined as 32%.

Turning to `CC(=O)Nc1ccccc1OCC(=O)N(Cc1ccccc1)C(C)C`, the inhibition came to 18.2%.

For `CCOc1ccc(/C=C2/Sc3ccc(C(=O)NCC4CCCO4)cc3N(C)C2=O)cc1OC` (configuration not stated), the inhibition came out at 77.7%.

For the molecule `O=C1CCC[C@@H]2Cc3nc4cc5c(cc4cc3[C@@H]3CCN1[C@H]23)OCO5`, the inhibition was 30.9%.

`COC(=O)c1c(NC(=O)CN(c2ccccc2)S(C)(=O)=O)sc2c1CCCC2`: the inhibition worked out at 84%.

With `CCc1cccc(NC(=O)CCc2c(C)nn(-c3ccc(N4CCOCC4)nn3)c2C)c1`, the inhibition worked out at 75.8%.

`Fc1cc(Cl)ccc1Nc1nc(NCc2ccccc2)nc2ccsc12`: the inhibition was 23%.

In the case of `CC(=O)NCCNc1nc(NC(C)C)nc2ccsc12`, the inhibition is -4.88%.

For `O=C1CCN(Cc2ccccc2)S(=O)(=O)c2ccccc21`, the inhibition was found to be 54%.

For `Cc1cc2cc(CNC(=O)c3ccco3)ccc2n1C`, the inhibition turned out to be 40.6%.

In the case of `O=c1[nH]c(Nc2ccccn2)cc2ccccc12`, the inhibition came out at 81.1%.

For the molecule `CN(c1ccccc1)S(=O)(=O)c1cccc(NC(=O)CSc2nncn2C)c1`, the inhibition is 21.8%.

With `CCN(CCCNC(=O)CNC(=O)c1nn(-c2ccc(OC)cc2OC)c(=O)c2ccccc12)c1cccc(C)c1`, the inhibition is 24.3%.

On to `CCNC(=O)C1(C)CCCN(C(=O)c2nc(C)oc2C)C1` (configuration not stated), for which the inhibition was 20.1%.

For `CC(=O)NC(c1cccc(F)c1)c1nc(-c2cccc(C(F)(F)F)c2)cs1` (configuration not stated), the inhibition was determined as 9.72%.

In the case of `COc1ccc(CCN=C2SCC(=O)N2Cc2ccccc2)cc1OC`, the inhibition came out at 28.8%.

For `NC(=O)C1CCCN(C(=O)c2ccc3nc(Cc4cccc(Cl)c4)oc3c2)C1` (configuration not stated), the inhibition came to 101%.

Consider `O=C(CCC(=O)Nc1ccccc1Cl)NN=C1CCCC1`, for which the inhibition is 67.6%.

Turning to `O=C(c1ccc(-c2cccc(C(F)(F)F)c2)o1)N1CCCC(C(F)(F)F)C1` (configuration not stated), the inhibition was 3.1%.

With `COc1ccc(Cn2c3ccc(OC)cc3c3nc4ccccc4nc32)cc1`, the inhibition was 78.8%.

In the case of `O=c1c2ccccc2nc2n1C(CSc1ccc(F)cc1)CS2` (configuration not stated), the inhibition came to 101%.

In the case of `NC(=O)C(c1ccc(Cl)cc1Cl)c1ncc(C(F)(F)F)cc1Cl` (configuration not stated), the inhibition is 88.6%.

As to `CC(=O)/C(=N\Nc1ccc(Cl)cc1Cl)Sc1cccc2cccnc12`, the inhibition was 24.8%.

Take `CCn1cc(C(=O)N2CCN(C(=O)c3ccco3)CC2)c2cc(OC)c(OC)cc2c1=O`: the inhibition turned out to be 77.9%.

With `CN(C)Cc1cc(C(F)(F)F)ccc1C(O)(c1ccccc1)c1ccccc1`, the inhibition was -5.25%.

Turning to `OCC1OC(n2cnc3c(/C=C(\O)c4ccccc4)ncnc32)C(O)C1O` (configuration not stated), the inhibition stood at 3.57%.

`Cn1cccc1C1Nc2ccccc2NC2=C1C(=O)CC(C)(C)C2` (configuration not stated): the inhibition was determined as 12.9%.

Take `COC(=O)Cc1ccc(NC(=S)NCCCO)cc1`: the inhibition came to 49.7%.

Turning to `Cc1cc2c(=O)[nH]cnc2s1`, the inhibition was determined as 13.4%.

As to `CC(C)(C)n1cnc2cc(NC(=O)c3ccccc3)ccc21`, the inhibition was found to be 95.9%.

As for `Cn1c(=NC(=O)COc2ccccc2)sc2ccccc21`, the inhibition is -1.2%.

On to `CCOC(=O)c1c(=O)n(O)c2ccc(OC)cc2[n+]1[O-]`, for which the inhibition is -2.72%.

Take `CCOC(=O)C1=C(O)C(=O)N(c2ccccc2)C1c1cccc([N+](=O)[O-])c1` (configuration not stated): the inhibition was determined as 26.5%.

Take `CCCS(=O)(=O)N1CCC(Cc2ccc(OC)cc2)(C(=O)OCC)CC1`: the inhibition is -57.8%.

On to `NS(=O)(=O)c1ccc(CNC(=S)NCc2ccc(F)cc2)cc1`, for which the inhibition worked out at 42.3%.

Take `CN(Cc1ccccc1)C(=O)c1nc[nH]c1C(=O)N1CCN(C(=O)OC(C)(C)C)CC1`: the inhibition was found to be 53.3%.

Regarding `CCCCc1ccc(S(=O)(=O)N2CCC3(CC2)OCCO3)cc1`, the inhibition stood at 16.7%.

`CC(C)COC(=O)C1C2C=CC3(CN(C(C)c4ccc(Br)cc4)C(=O)C13)O2` (configuration not stated): the inhibition came out at 60.2%.

As to `COC(=O)CCCC1=CC2=CC(=O)C(C)(OC(=O)c3cccs3)C(=O)C2=CN1CCCCO` (configuration not stated), the inhibition was 38.6%.

`NC1=NC[C@@H](Cc2ccc(O)cc2)N1CCCCC1CCCCC1`: the inhibition was determined as 26.5%.

For the molecule `FC(F)(F)C1CC(c2cccs2)Nc2ncnn21` (configuration not stated), the inhibition was found to be 46%.

For the molecule `O=[N+]([O-])c1ccc(-n2nnnc2CN2CCCCC2)cc1`, the inhibition was 22.7%.

For the molecule `Cn1cnc2cc(NC(=O)c3ccco3)ccc21`, the inhibition was 77.5%.

As for `O=C(NCCCN1CCCCCC1)c1ccc(CS(=O)(=O)Cc2ccccc2F)o1`, the inhibition is 40.3%.

With `CCOC(=O)C(NC(=O)CC(C)C)(Nc1sc(C)c(CC)c1C#N)C(F)(F)F` (configuration not stated), the inhibition is -7.38%.

On to `Cc1cc(NC(=O)COC(=O)c2ccc(C)c(C)c2)no1`, for which the inhibition was 5.88%.

Turning to `O=C(Cn1ccc(NC(=O)OCc2ccccc2)nc1=O)NCCCn1ccnc1`, the inhibition came to 48.6%.

For the molecule `Cc1ccc2cc(CN(c3ccccc3C)S(=O)(=O)c3ccccc3)c(=O)[nH]c2c1`, the inhibition turned out to be 41.9%.

As to `CCOC(=O)CNc1ccc2c(c1)OCO2`, the inhibition came to 82.2%.

For the molecule `CC(O)(c1cccnc1)c1nc(/C=C/c2ccccc2)cs1` (configuration not stated), the inhibition came out at 42.6%.

In the case of `COCCNC(=S)N(CCc1c(C)[nH]c2ccc(F)cc12)Cc1cccs1`, the inhibition was 34.4%.

As to `CCCCn1nnnc1C(c1cc2ccccc2o1)N(C)Cc1ccc(Cl)c(Cl)c1` (configuration not stated), the inhibition stood at 104%.

For the molecule `COc1c2ccc(C(=O)NCc3cc(C(F)(F)F)cc(C(F)(F)F)c3)cc2nn1C`, the inhibition was 38.2%.

As for `CC(=O)Nc1ccc2nc3c(=O)n(C)c(=O)n(C)c3nc2c1`, the inhibition amounted to 84.8%.

Take `COc1ccc(Cl)cc1NC(=O)C(C)N1CCc2ccccc21` (configuration not stated): the inhibition was found to be 82.6%.

For `CCOc1c2ccc(C(=O)NCCc3cccs3)cc2nn1CC`, the inhibition was -5.4%.

In the case of `c1ccc(OCCCN2CCCC2)cc1`, the inhibition is 53.9%.

As to `CCOC(=O)c1ccc(NC(=O)CN2CCc3ccccc3C2)cc1`, the inhibition came to 1.94%.

As to `Cc1cc2cc(CNC(=O)c3ccc(S(=O)(=O)N4CCOCC4)cc3)ccc2n1C`, the inhibition was 18.3%.

For `Cc1ccccc1/C=C/c1nc2ccccc2c(=O)n1CCc1ccccc1`, the inhibition stood at 34.1%.

As for `Cc1ccc(CN(CC(=O)NC2CCCCC2)C(=O)c2csnn2)cc1`, the inhibition was 30.2%.

As for `Cc1ccc(NC(=O)c2ccc3c(c2)S(=O)(=O)c2ccccc2C3=O)cc1S(=O)(=O)N1CCOCC1`, the inhibition amounted to 26.3%.
